Measurements from PubChem BioAssay AID1259313 (Sanford-Burnham Center for Chemical Genomics, 2017).
The campaign covered roughly 340,000 compounds. About 8,500 (2.5%) were called active. This is one part of a sample in which actives are shown more often than they occur. Values without a mark were called inactive.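 How the source made its calls: active means melting temperature shift of at least 10% of the positive control shift, at one fixed dose; inactive means the rest.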

system: Glutamate receptor ionotropic, NMDA 3A (GRIN3A) ligand-binding domain; test: NR3A LBD thermal stabilization by compounds – biophysical, differential scanning fluorimetry, uHTS, primary screen (AID 1259313); settings: at 25 µM, stronger effect = higher value, 0% = protein alone, 100% = glycine-bound protein

SMILES | Tm shift relative to glycine control
CCOC(=O)c1ccc(NC(=O)c2c(N)n(C)c(=O)[nH]c2=O)cc1 | 0.72%
C/C(Cc1ccccc1)=N\NC(=O)CNC(=O)c1cccc(Br)c1 | -3.32%
N#CCCN(C(=O)COC(=O)C1CCN(c2ccc(C(F)(F)F)cn2)CC1)c1ccc(F)cc1 | 1.13%
CC(C)c1cc(N=O)cc(C(C)C)c1O | 14% (active)
CC(=O)Nc1ccc(S(=O)(=O)NC(C)C(=O)OCC(=O)NC2CCCC2)cc1 (configuration not stated) | 0.79%
COc1ccc2ccccc2c1CNc1nnnn1C | 0.15%
N#CCC(=O)N/N=C/c1ccc(SCC(=O)Nc2ccccc2)o1 | 12.7% (active)
Cn1cccc1/C=C1\SC(=S)N(NC(=O)c2ccc(Cl)cc2)C1=O | 8.58%
CC(=O)Nc1cccc(Nc2nc(-c3cccs3)nc3ccccc23)c1 | 1.63%
O=C(Nc1cc(C(F)(F)F)ccc1Cl)C(=O)N1CCCCC1 | -10.1%
CCN=C1SC(CC(=O)Nc2ccc(C)cc2)C(=O)N1CC (configuration not stated) | 0.44%
Cc1cc(NC(=O)c2cc3ccccc3o2)no1 | 2.81%
O=C(Nc1ccccc1Cl)/C(Cl)=C(\Cl)S(=O)c1ccccc1 (configuration not stated) | 11.6% (active)
CC(C)Oc1ccc(/C=N/NC(=O)c2nnn(-c3nonc3N)c2CN(C)C2CCCCC2)cc1 | 2.01%
O=C(OCC(=O)N1CCc2ccccc21)c1ccc([N+](=O)[O-])cc1 | 1%
CC1CN(CC(=O)NC(C)c2ccccc2)CC(C)O1 (configuration not stated) | -1.03%
CC1=NCCN1S(=O)(=O)c1cccc([N+](=O)[O-])c1 | 0.43%
CCCCCNC(=O)c1cccnc1SCC(=O)Nc1ccccc1OC | 8.62%
COc1ccc(N2CCN(CCNC(=O)Nc3cc(Cl)ccc3Cl)CC2)cc1 | -1.01%
CC(N=Cc1nc(-c2ccccc2)oc1O)c1ccccc1 (configuration not stated) | 1.17%
c1ccc(CCc2ccccn2)cc1 | 1.84%
Cn1cc(/C=C/C(=O)N2CCCC(C(=O)c3ccc(C(F)(F)F)cc3)C2)cn1 (configuration not stated) | 1.32%
CN(C)c1ccc(C2Nc3ccccc3C(=O)N2NS(=O)(=O)c2ccccc2)cc1 (configuration not stated) | 0.59%

SMILES | Tm shift relative to glycine control
CN(C)N=Nc1ccc2nc[nH]c2c1 | -1.21%
COc1cc2ccccc2cc1C(=O)Nc1ccccc1C | 3.64%
CC(=O)N1C(=O)/C(=C2\SC(=S)N(NC(=O)c3ccc(O)cc3)C2=O)c2ccccc21 | 21.7% (active)
COc1ccc(-c2cc(C(=O)N3CCN(Cc4ccc5c(c4)OCO5)CC3)on2)cc1OC | -2.25%
COC(CNC(=O)Cn1ncc2ccsc2c1=O)OC | -0.44%
CCOc1ccc(NC(=O)Nc2cc(C)ccc2OC)cc1 | -2.2%
COc1cccc(OC)c1C(=O)Nc1sc2c(c1C(N)=O)CCCC2 | -0.3%
COC(=O)C1=C(Nc2ccc(C)cc2)C=C(C)C(C(=O)OC)C1c1ccc(F)cc1 (configuration not stated) | 2.17%
CCN(CC(=O)Nc1cc(Cl)ccc1C)C(=O)CSCc1ccccc1 | 3.04%
O=C(NNC(=O)c1ccccc1O)c1ccccc1O | 2.79%
CC1(c2ccccc2)NC(=O)N(CC(=O)Nc2cc(Cl)ccc2N2CCOCC2)C1=O (configuration not stated) | 0.96%
O=C(CN1C(=O)CC(c2ccccc2)S(=O)(=O)c2ccccc21)NC1CCCC1 (configuration not stated) | -2.04%
O=C(NNc1c2ccccc2nc2ccccc12)c1cc2ccccc2cc1O | 30.2% (active)
COc1cccc(CNS(=O)(=O)c2ccc3c(c2)N(C(C)=O)CCS3)c1 | 11.5% (active)
Cc1c(Cl)cccc1NC(=O)CSc1ccc(-c2cccnc2)nn1 | 0.4%
CSc1nc2ccc(NC(=O)c3c(F)cccc3F)cc2s1 | 3.67%
O=C(OC1CCCCC1=O)c1cccc(S(=O)(=O)NCc2ccccc2)c1 (configuration not stated) | -0.25%
CCOc1ccc(-n2c(SCC(=O)NC3CCS(=O)(=O)C3)nnc2-c2cccnc2)cc1 (configuration not stated) | -1.01%
CCOC(=O)c1cc2c(=O)[nH]c(C(Cl)(Cl)Cl)nc2o1 | 5.2%
Cc1c(C(=O)Nc2cccc(Cl)c2)cn2c(nc3ccccc32)c1C#N | 24.6% (active)
C=CCC1(C#N)C(=S)NC(C)=C(C(=O)OCC)C1c1ccccc1 (configuration not stated) | -1.45%
CNC(=O)c1nnn(-c2ccccc2)c1C(=O)NC | 4.23%
O=[N+]([O-])c1cc(Br)c(O)c(/C=N/Nc2nc3ccccc3s2)c1 | 24.4% (active)

SMILES | Tm shift relative to glycine control
O=C(NCCOc1ccccc1F)Nc1ccc(Br)cc1 | 16.4% (active)
NS(=O)(=O)c1ccc(NC(=O)COC(=O)c2c3c(nc4ccccc24)/C(=C\c2ccc4c(c2)OCO4)CCC3)cc1 | 38% (active)
COc1cc(OC)cc(C(=O)N[C@H](C(=O)NNC(=O)c2ccc(Br)cc2)C(C)C)c1 | 13.6% (active)
Cc1ccc(-c2nn(-c3ccccc3)cc2C(=O)NCCCN2CCCC2=O)cc1 | -0.51%
O=C(NCc1ccccc1Cl)C1CCN(S(=O)(=O)c2cccc3nonc23)CC1 | 2.6%
O=C(Nc1ccccc1Cl)Nc1cccc2cccnc12 | 39.4% (active)
CCOc1ccccc1N1CCN(C(=S)Nc2ccc(S(N)(=O)=O)cc2)CC1 | 31.7% (active)
CN1CCC(=NNC(=O)c2ccc(N(Cc3ccc(Cl)cc3)S(C)(=O)=O)cc2)CC1 | -7.94%
O=C(Nc1cccc(-c2nc3ccccc3[nH]2)c1)c1ccc(C(=O)Nc2cccc(-c3nc4ccccc4[nH]3)c2)cc1 | 27.9% (active)
CCOc1ccccc1NC(=S)C(=C([O-])c1ccc2c(c1)OCCO2)[n+]1ccc(CC)cc1 | -1.27%
CCC(=C/c1sc2ccc3ccccc3c2[n+]1C)/C=C1\Sc2ccc3ccccc3c2N1C | 3.14%
COc1cccc(CNC(=O)CCC2CCCN(Cc3ccc(OC(F)F)cc3)C2)c1 (configuration not stated) | 1.06%
CC1(NC(=O)CCS(=O)(=O)c2ccc(Cl)cc2)CCS(=O)(=O)C1 (configuration not stated) | 1.08%
O=C(Nc1cccc(C(=O)NC2CC2)c1)c1ccc(F)c(S(=O)(=O)N2CCOCC2)c1 | 4.42%
COC(=O)c1ccc(NCc2cc(O)ccc2O)cc1 | 5.08%
CSc1cc(C)[nH]c(=O)n1 | 1.65%
CCCN(CCC)c1c([N+](=O)[O-])c(=O)oc2ccccc12 | -4.15%
O=C1COc2ccc(NC(=O)N3CCN(c4ccc(F)cc4)CC3)cc2N1 | -1.31%
COc1ccc(C)cc1Nc1n[n+](-c2ccccc2)c(-c2cccc(Cl)c2Cl)s1 | 4.85%
Fc1ccc2nc(Nc3nc4c(s3)CCCC4)sc2c1 | -1.71%
O=C(CCNS(=O)(=O)c1ccc(Br)s1)NCc1ccccc1Cl | -2.24%
O=C(CN1C(=O)CCS(=O)(=O)c2ccccc21)NCc1ccc(F)cc1 | -2.05%
O=C(N/N=C/c1c(Cl)[nH]c2ccccc12)c1sc2ccccc2c1Cl | 28.2% (active)

SMILES | Tm shift relative to glycine control
O=C(CSc1nc(-c2ccccc2)cs1)Nc1cccc([N+](=O)[O-])c1 | 34.4% (active)
Cc1ccc(NC(=O)c2sc3nc(N)c(C#N)cc3c2N)cc1 | 10.3% (active)
Cn1cc(S(=O)(=O)NC(c2ccccc2)c2ccccc2)c(=O)n(C)c1=O | -0.16%
Cc1cc(NC(=O)CN2C(=O)NC(CCc3ccccc3)C2=O)no1 (configuration not stated) | 0%
Cc1nn(-c2ccccc2)c(C)c1/C=C/C(=O)OC(C)C(N)=O (configuration not stated) | -7.09%
CC1=C(C)CC(C(=O)NC(C)CCc2ccccc2)C(C(=O)O)C1 (configuration not stated) | -2.66%
CC1CN(C(=O)COC(=O)c2cccc(NS(=O)(=O)c3ccccc3)c2)CC(C)O1 (configuration not stated) | 2.04%
COc1ccc(NC(=O)NC2CC3CCCC(C2)N3Cc2ccccc2)cc1 (configuration not stated) | 0%
CC(Sc1nc(-c2ccccc2)cc(C(F)(F)F)n1)C(=O)Nc1ccc2c(c1)OCO2 (configuration not stated) | -3.7%
COc1ccc(-c2cn[nH]c2-c2ccc(OC)cc2)cc1 | 0%
COc1ccc(-n2c(SCC(=O)NCc3ccco3)nnc2-c2c[nH]c3ccccc23)cc1 | -3.71%
CCC1(C(=O)c2ccccc2)C(c2cccc([N+](=O)[O-])c2)C1(C(=O)OC)C(=O)OC (configuration not stated) | -4.39%
Cc1cc(Cl)ccc1OCCCC(=O)Nc1cccc(-n2cnnn2)c1 | 4.11%
O=C(Nc1cccc(Cl)c1)Nc1ccccc1NS(=O)(=O)c1cccs1 | 30.3% (active)
C[C@@H](Nc1nc(-c2ccccc2)nc2c1oc1ccccc12)C(=O)O | 5.42%
Cc1nc([N+](=O)[O-])c(NCCCO)n1Cc1ccccc1 | -1.5%
COc1ccc(-c2csc3ncnc(N4CCN(S(=O)(=O)c5ccccc5C#N)CC4)c23)cc1 | -2.57%
Cc1ccc(-c2c3c(=O)n(C)c(=O)n(C)c3cn2-n2cnnc2)cc1 | -0.82%
O=C(CSc1nnc(COc2ccc(Cl)cc2)n1Cc1ccco1)N1CCNC1=O | 14.1% (active)
NC(=O)c1oc2ccccc2c1NC(=O)CS(=O)(=O)c1ccccc1 | -2.6%
CCOC(=O)C(=Cc1ccccc1OC)C(=O)OCC | 0.09%
O=C(Cn1c(-c2ccc(Cl)cc2)noc1=O)N1CCN(c2ccccc2F)CC1 | -0.09%
O=C1CN(C(=O)c2cc(F)cc(F)c2)c2ccccc2N1 | -2.16%
